From PubChem BioAssay (NCI)
Compounds without any hit were thinned out: in the full panel of roughly 79,000, 15% have a hit. Active and inactive are the calls of the source. Rule as the data show it: active = growth inhibition above about 70%; inactive = the rest.

Experiment: NCI Yeast Anticancer Drug Screen. Data for the bub3 strain (AID 167)
Conditions: S. cerevisiae bub3 mutant strain, at 5.0 µM (retest, dose inferred, filed as 0.5), stronger effect = higher value
Method in brief: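 Mutant yeast screening strain plus compound; vehicle-treated cultures serve as the 0% inhibition reference.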

SMILES	growth inhibition
CCCCCC(C1SC(=S)NC1=O)C1SC(=S)NC1=O (stereo not given)	0% (inactive)
CC(C)C1=CC2=CC(=O)C3C(C)(C)CCCC3(C)C2=C(O)C1=O (stereo not given)	49% (inactive)
CCOC(=O)C[n+]1c(C)sc2ccccc21	-6% (inactive)
OCc1c(-c2cccc3ccccc23)sc(-c2cccc3ccccc23)c1CO	39% (inactive)
CC1=C(C#N)C(=O)OC1(C)C(CC(=O)c1ccccc1)c1ccccc1 (stereo not given)	2% (inactive)
O=c1oc2c3ccc4ccccc4c3n(CCCN3CCCCC3)c2c2ccccc12	-4% (inactive)
Cc1cc(NC(=S)SCc2ccc(F)cc2)ccc1Br	56% (inactive)
Cc1ccc(C2C(O)=C(c3ccccc3)Sc3ccc(C)cc32)cc1 (stereo not given)	-4% (inactive)
COC(=O)/C=C1/OC(c2ccccc2)=CC1=O	0% (inactive)
COc1ccccc1NC(=O)CC(=O)N1N=C(c2ccccc2)C(N=Nc2ccc(Cl)cc2)C1=O (stereo not given)	15% (inactive)
CC(=O)NC1=C(Nc2ccc(-c3ccc(NC4=C(NC(C)=O)C(=O)c5ccccc5C4=O)cc3)cc2)C(=O)c2ccccc2C1=O	99% (active)
CCCCCCC(O)CCOC(C)=O (stereo not given)	4% (inactive)
CCn1nc(-c2ccccc2)c2c1N(C)c1ccccc1-n1c(-c3ccccc3)nnc1-2	-11% (inactive)
CC1(CCC(=O)O)c2ccc3ccccc3c2Oc2c1ccc1ccccc21	51% (inactive)
CCN1/C(=C\c2cc(C)nc(-c3ccccc3)[n+]2C)C=Cc2ccccc21	64% (inactive)
Cc1ccccc1N1C(=O)c2ccccc2C1=O	1% (inactive)
O=C(Oc1ccccc1)C1CCCCC1C(=O)Oc1ccccc1 (stereo not given)	-9% (inactive)
Cc1cccc2c1C1c3c(C)cccc3C(O)CC1CC2O (stereo not given)	-10% (inactive)
CC(C)c1cc2c(cc1O)C(O)C1(O)CCCC(C)(C)[C@H]1CC2 (stereo not given in full)	6% (inactive)
C/C=C/c1ccc(OCC(=O)O)c(OC)c1	-31% (inactive)

SMILES	growth inhibition
Nc1ccc(S(=O)(=O)NCc2nccs2)cc1	37% (inactive)
N#CC(NNC(=O)c1ccccc1O)c1c(O)ccc2ccccc12 (stereo not given)	17% (inactive)
Oc1ccc(Cl)cc1Cc1cc(Cl)cc(Cc2cc(Cl)ccc2O)c1O	-17% (inactive)
O=C1CN(CCN2CCOCC2)CC(=O)N2Cc3ccccc3CN12	6% (inactive)
CC1CCC(SC2CC(=O)CCC2=O)CC1 (stereo not given)	24% (inactive)
Clc1ccc(OCC2CO2)c(Cl)c1 (stereo not given)	6% (inactive)
CN=C(N)N/N=C(\C)c1ccc2c(ccc3ccccc32)c1	33% (inactive)
Cc1cc(O)c(/C=N/c2nc(-c3cccc([N+](=O)[O-])c3)cs2)c(=O)o1	51% (inactive)
COc1cccc2c1OC(c1ccc(Cl)cc1)C([N+](=O)[O-])=C2 (stereo not given)	97% (active)
COc1ccc(C(=O)C2C(=O)C(=O)OC2C2OC(=O)C(=O)C2C(=O)c2ccc(OC)cc2)cc1 (stereo not given)	0% (inactive)
CCCCCCCCCCCCCCCCOc1ccc(S(=O)(=O)N/N=c2/sc3ccc(S(=O)(=O)O)cc3n2C)cc1C(=O)O	-3% (inactive)
O=C(Nc1ccc(F)cc1)N1CCCCC1	41% (inactive)
C[CH2][Sn]([CH2]C)([O]C(=O)c1cc(OC)c(OC)c(OC)c1)[O][Sn]([CH2]C)([CH2]C)[O]C(=O)c1cc(OC)c(OC)c(OC)c1	36% (inactive)
C/C(O)=C(/C=N/C(=S)Nc1ccc(S(N)(=O)=O)cc1)C(=O)Nc1ccccc1C	-13% (inactive)
CC(C)CC(N)C(=O)NNc1ccccc1 (stereo not given)	37% (inactive)
CCC(C(c1ccc(Cl)cc1)c1ccc(Cl)c(Cl)c1)[N+](=O)[O-] (stereo not given)	19% (inactive)
O=C(O)c1nc2cc(C(F)(F)F)ccc2nc1Nc1ccc(F)cc1	31% (inactive)
Nc1nc(-c2ccccn2)cc2cc(Cl)ccc12	92% (active)
CC1(c2ccccc2)NC(=O)N(CC(=O)N(c2ccccc2)c2ccccc2)C1=O (stereo not given)	8% (inactive)
O/N=C(/Cc1ccccc1)c1ccc2c(c1)OCO2	6% (inactive)

Same assay, conditions: S. cerevisiae bub3 mutant strain, at 50.0 µM (retest, dose inferred, filed as 5.0), stronger effect = higher value

SMILES	growth inhibition
CCCCCC(C1SC(=S)NC1=O)C1SC(=S)NC1=O (stereo not given)	0% (inactive)
CC(C)C1=CC2=CC(=O)C3C(C)(C)CCCC3(C)C2=C(O)C1=O (stereo not given)	93% (active)
CCOC(=O)C[n+]1c(C)sc2ccccc21	15% (inactive)
OCc1c(-c2cccc3ccccc23)sc(-c2cccc3ccccc23)c1CO	82% (active)
CC1=C(C#N)C(=O)OC1(C)C(CC(=O)c1ccccc1)c1ccccc1 (stereo not given)	11% (inactive)
O=c1oc2c3ccc4ccccc4c3n(CCCN3CCCCC3)c2c2ccccc12	-4% (inactive)
Cc1cc(NC(=S)SCc2ccc(F)cc2)ccc1Br	100% (active)
Cc1ccc(C2C(O)=C(c3ccccc3)Sc3ccc(C)cc32)cc1 (stereo not given)	39% (inactive)
COC(=O)/C=C1/OC(c2ccccc2)=CC1=O	0% (inactive)
COc1ccccc1NC(=O)CC(=O)N1N=C(c2ccccc2)C(N=Nc2ccc(Cl)cc2)C1=O (stereo not given)	15% (inactive)
CC(=O)NC1=C(Nc2ccc(-c3ccc(NC4=C(NC(C)=O)C(=O)c5ccccc5C4=O)cc3)cc2)C(=O)c2ccccc2C1=O	99% (active)
CCCCCCC(O)CCOC(C)=O (stereo not given)	1% (inactive)
CCn1nc(-c2ccccc2)c2c1N(C)c1ccccc1-n1c(-c3ccccc3)nnc1-2	99% (active)
CC1(CCC(=O)O)c2ccc3ccccc3c2Oc2c1ccc1ccccc21	92% (active)
CCN1/C(=C\c2cc(C)nc(-c3ccccc3)[n+]2C)C=Cc2ccccc21	99% (active)
Cc1ccccc1N1C(=O)c2ccccc2C1=O	16% (inactive)
O=C(Oc1ccccc1)C1CCCCC1C(=O)Oc1ccccc1 (stereo not given)	-5% (inactive)
Cc1cccc2c1C1c3c(C)cccc3C(O)CC1CC2O (stereo not given)	4% (inactive)
CC(C)c1cc2c(cc1O)C(O)C1(O)CCCC(C)(C)[C@H]1CC2 (stereo not given in full)	99% (active)
C/C=C/c1ccc(OCC(=O)O)c(OC)c1	-4% (inactive)

SMILES	growth inhibition
Nc1ccc(S(=O)(=O)NCc2nccs2)cc1	80% (active)
N#CC(NNC(=O)c1ccccc1O)c1c(O)ccc2ccccc12 (stereo not given)	79% (active)
Oc1ccc(Cl)cc1Cc1cc(Cl)cc(Cc2cc(Cl)ccc2O)c1O	98% (active)
O=C1CN(CCN2CCOCC2)CC(=O)N2Cc3ccccc3CN12	35% (inactive)
CC1CCC(SC2CC(=O)CCC2=O)CC1 (stereo not given)	98% (active)
Clc1ccc(OCC2CO2)c(Cl)c1 (stereo not given)	-7% (inactive)
CN=C(N)N/N=C(\C)c1ccc2c(ccc3ccccc32)c1	99% (active)
Cc1cc(O)c(/C=N/c2nc(-c3cccc([N+](=O)[O-])c3)cs2)c(=O)o1	100% (active)
COc1cccc2c1OC(c1ccc(Cl)cc1)C([N+](=O)[O-])=C2 (stereo not given)	96% (active)
COc1ccc(C(=O)C2C(=O)C(=O)OC2C2OC(=O)C(=O)C2C(=O)c2ccc(OC)cc2)cc1 (stereo not given)	-5% (inactive)
CCCCCCCCCCCCCCCCOc1ccc(S(=O)(=O)N/N=c2/sc3ccc(S(=O)(=O)O)cc3n2C)cc1C(=O)O	83% (active)
O=C(Nc1ccc(F)cc1)N1CCCCC1	70% (active)
C[CH2][Sn]([CH2]C)([O]C(=O)c1cc(OC)c(OC)c(OC)c1)[O][Sn]([CH2]C)([CH2]C)[O]C(=O)c1cc(OC)c(OC)c(OC)c1	94% (active)
C/C(O)=C(/C=N/C(=S)Nc1ccc(S(N)(=O)=O)cc1)C(=O)Nc1ccccc1C	-6% (inactive)
CC(C)CC(N)C(=O)NNc1ccccc1 (stereo not given)	96% (active)
CCC(C(c1ccc(Cl)cc1)c1ccc(Cl)c(Cl)c1)[N+](=O)[O-] (stereo not given)	38% (inactive)
O=C(O)c1nc2cc(C(F)(F)F)ccc2nc1Nc1ccc(F)cc1	60% (inactive)
Nc1nc(-c2ccccn2)cc2cc(Cl)ccc12	99% (active)
CC1(c2ccccc2)NC(=O)N(CC(=O)N(c2ccccc2)c2ccccc2)C1=O (stereo not given)	38% (inactive)
O/N=C(/Cc1ccccc1)c1ccc2c(c1)OCO2	29% (inactive)
